# Screening results from PubChem.
# BL2 CD40 inh = CD40 pathway inhibition in BL2 cells | BL2 NF-kB luciferase reporter, CD40L-induced, 4 h | inhibition, % at 10 µM | 83,000 tested, 0.94% active | AID 1053188;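 active = mean inhibition of at least 50% with a set share of replicates also reaching that level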
# Hits are given with their value; 0 = inactive; [ ] = dose if it differs, or a comment. The entries come from a sample that favours hits as a whole.
SMILES,BL2 CD40 inh
O=C1NC(=O)C(Cc2cccc(Oc3ccccc3)c2)S1 (stereo not given),0
CCCNC(=O)N1[C@H](C#N)[C@@H](c2ccc(-c3ccccc3F)cc2)[C@H]1CO,0
C=C1CC(Cn2cc(Br)c(=O)[nH]c2=O)(c2ccc(-c3ccccc3)cc2)OC1=O (stereo not given),64.3
Cn1nnnc1SCC(=O)N1N=C(c2cccs2)CC1c1cccs1 (stereo not given),0
Cc1ccccc1NC(=O)c1nc(S(C)(=O)=O)ncc1Cl,104.4
O=C(C[C@@H]1CC[C@@H]2[C@H](COC[C@@H](O)CN2CCC(F)(F)F)O1)NCc1ccc(Oc2ccccc2)cc1,0
Cc1cccc(C(=O)NCC(=O)NNC(=O)c2ccccc2O)c1,0
CC(=O)NC[C@H]1[C@@H](c2ccc(C3=CCCCC3)cc2)[C@@H](CO)N1C(=O)NC(C)C,0
O=C(Nc1nc(-c2ccc3c(c2)OCCO3)cs1)c1ccco1,0
CNC(=O)C[C@@H]1CC[C@H]2[C@@H](COc3ccc(NS(=O)(=O)c4ccc(F)cc4)cc3C(=O)N2C)O1,0
O=C(NCCCO)C(=O)c1c(-c2ccccc2)cc2ccccn12,0
Cc1cccc(NC(=O)CNC(=O)CN2C(=O)NC3(CCCCC3C)C2=O)c1C (stereo not given),0
O=C(COc1ccc2c(c1)OCO2)Nc1nnc(Cc2ccccc2)s1,0
CO[C@H]1CN(C)C(=O)c2cc(NC(=O)C3CCCCC3)ccc2OC[C@@H](C)N(C(=O)c2ccccc2)C[C@H]1C,0
O=C(COC(=O)C1CCCCC1C(=O)N1CCc2ccccc21)NCc1ccco1 (stereo not given),0
Cc1nnc(N2CCOCC2)c2nn(-c3ccccc3)c(C)c12,0
C[C@@H]1CN([C@H](C)CO)C(=O)c2ccccc2-c2ccccc2CO[C@@H]1CN(C)C(=O)Nc1cccc(F)c1,0
NC(=O)c1ccccc1NS(=O)(=O)c1ccc(S(=O)(=O)N2CCCC2)cc1,0
Cc1ccc(C)c(OCCC(=O)NNC(=O)Cn2nc(C)cc2C)c1,0
CCN(C[C@H]1[C@H](c2ccc(-c3cccnc3)cc2)[C@@H](CO)N1C(C)=O)C(C)=O,0
CCN(CC)CC(=O)Nc1c(C)cc(C(C)(C)C)cc1C,0
COc1ccc(C(=O)Nc2ccc3[nH]ccc3c2)cc1,75
CC(S(=O)(=O)c1ccccc1)S(=O)(=O)c1ccccc1,0
O=c1[nH]c(=O)n(C2CC(O)C(CO)O2)cc1Br (stereo not given),0
CC(=O)c1ccc(-c2nc3ccccc3n2C)o1,0
SMILES,BL2 CD40 inh
Cn1c(=O)n(C)c2cc(C(N)=O)ccc21,0
COc1ccc(N(C(C)=O)S(=O)(=O)c2cccc3cccnc23)cc1,0
CCN(CC)S(=O)(=O)c1cc(C(=O)OC)ccc1Cl,0
COCc1nnc(NC(=O)C2CC(=O)N(c3ccc(C)c(Cl)c3)C2)s1 (stereo not given),0
O=C(c1cc2cc(Br)ccc2o1)N1CCCCC1,0
O=C(/C=C/c1ccccc1)CC(O)(c1ccccc1)C(F)(F)C(F)F (stereo not given),55.5
CCCS(=O)(=O)NC(=O)C1(C)CCCN(C(=O)c2cc(-c3ccccc3)cs2)C1 (stereo not given),0
O=C(Nc1c(-c2cccs2)nc2ccccn12)c1ccccc1F,0
Cc1cc(C(=O)COC(=O)CNC(=O)c2ccccc2)c(C)n1CC1CCCO1 (stereo not given),57.9
CC1CCC(=NNS(=O)(=O)c2ccc([N+](=O)[O-])cc2)CC1 (stereo not given),0
COc1ccc(C(=O)NCCS(=O)(=O)NC2CCCC2)cc1,0
O=C(c1ccco1)N(CCC(c1ccccc1)c1ccco1)Cc1ccccc1 (stereo not given),0
O=C(/C=C/c1ccccc1)COC(=O)c1ccccc1,0
COc1ccc(CNC(=O)c2noc3c2CCCCC3)cc1,0
Cc1cc(C(=O)COC(=O)c2ccc(O)cc2)c(C)n1CC1CCCO1 (stereo not given),0
CC1CCCCC1NC(=O)Cn1cnc2sccc2c1=O (stereo not given),0
COc1cccc(C#Cc2ccc([C@H]3[C@@H](CO)N(C(=O)C4CCCC4)[C@H]3C#N)cc2)c1,0
COCC(=O)N1[C@@H]2CNc3ccccc3[C@@H]2[C@@H]1CO,0
CCCNC(=O)N1[C@H](CO)[C@H](c2ccc(/C=C/c3ccccc3)cc2)[C@@H]1C#N,66.3[25 µM]
O=C(OC(c1ccccc1)c1nccc2ccccc12)c1ccccc1 (stereo not given),0
O=C(Nc1nnc(S(=O)(=O)N2CCCC2)s1)c1ccccc1F,0
O=C(C[C@H]1CC[C@H]2NC[C@@H](O)COC[C@@H]2O1)Nc1nccs1,0
CC1=C(C#N)c2nc(N)c(C#N)c(C)c2/C1=C\c1ccccc1,48.9
S=C(NCCN1CCOCC1)Nc1ccc(-c2nc3ccccc3[nH]2)cc1,0
Cc1ccc(S(=O)(=O)c2c(C)cc(C)nc2N2CCCCC2)cc1,0
SMILES,BL2 CD40 inh
c1ccc2c(c1)nc(N1CCOCC1)c1nncn12,0
CC(C)c1cccc(NC(=O)C[C@H]2CC[C@H]3[C@@H](COc4ccc(NS(=O)(=O)c5ccccc5Cl)cc4C(=O)N3C)O2)c1,0
CCCCC(=O)Nc1ccc(Cl)cc1F,0
CCn1cc(S(=O)(=O)Nc2ccc3c(c2)OCCO3)cn1,76
CCN(CC(=O)NCc1cccs1)S(=O)(=O)c1c(F)cccc1F,0
CN1CCN(C(=O)CCn2c(=O)c3cccn3c3cccnc32)CC1,0
COC(=O)c1cc(-c2ccc(C)o2)nc2ccccc12,0
C[C@H](CO)N1C[C@H](C)[C@@H](CN(C)S(=O)(=O)c2ccccc2)Oc2ccc(NC(=O)Nc3ccccc3)cc2C1=O,0
O=C(NC1CCCCNC1=O)c1ccccc1 (stereo not given),0
NC(=O)CCN1CCCCC1,0
Cc1onc(-c2ccccc2)c1C(=O)OCC(=O)Nc1ccccc1,0
CCCn1cnnc1CNC(=O)C1CCC(=O)N(CCc2cccc(F)c2)C1 (stereo not given),0
CC(C)OCCCNC(=O)c1ccncc1,0
Cc1nc(CSc2nnc(C)s2)cs1,0
O=C(c1cccc(F)c1)N1CCCCN2[C@H](CO)[C@@H](c3ccc(C#CC4(O)CCCC4)cc3)[C@H]2C1,0
Cc1ccc(NC(=O)CNC(=O)c2cccc(Cl)c2)nc1,65.7
COCCN(C(=O)c1ccc(N2C(=O)c3ccccc3C2=O)cc1)c1c(N)n(CC(C)C)c(=O)[nH]c1=O,0
Cc1oc(-c2nc3ccccc3n2C)cc1C(=O)c1ccccc1,62.2
O=C(CNCCO)N1N=C(c2cccs2)CC1c1cccs1 (stereo not given),30.5
Cc1ccccc1S(=O)(=O)N1[C@@H](C#N)[C@@H](c2ccc(C#CC3CCCCC3)cc2)[C@@H]1CO,0
